# Experimental data from PubChem BioAssay AID488969 (Vanderbilt High Throughput Screening Facility, 2010).
# The full ranking holds about 110,000 compounds; the median of “z-score” is about -0.1, and the highest 2% start at about 2. This excerpt belongs to a sample that is enriched for the highest values. Calls of active or inactive are those of the source.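 Rule for the calls: active = z-score in the third read window above 3 or below -3; inactive = the rest.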
# Target: Metabotropic glutamate receptor 8 (Rattus norvegicus) (UniProt P70579)
# Sequence (P70579 whole entry, looked up): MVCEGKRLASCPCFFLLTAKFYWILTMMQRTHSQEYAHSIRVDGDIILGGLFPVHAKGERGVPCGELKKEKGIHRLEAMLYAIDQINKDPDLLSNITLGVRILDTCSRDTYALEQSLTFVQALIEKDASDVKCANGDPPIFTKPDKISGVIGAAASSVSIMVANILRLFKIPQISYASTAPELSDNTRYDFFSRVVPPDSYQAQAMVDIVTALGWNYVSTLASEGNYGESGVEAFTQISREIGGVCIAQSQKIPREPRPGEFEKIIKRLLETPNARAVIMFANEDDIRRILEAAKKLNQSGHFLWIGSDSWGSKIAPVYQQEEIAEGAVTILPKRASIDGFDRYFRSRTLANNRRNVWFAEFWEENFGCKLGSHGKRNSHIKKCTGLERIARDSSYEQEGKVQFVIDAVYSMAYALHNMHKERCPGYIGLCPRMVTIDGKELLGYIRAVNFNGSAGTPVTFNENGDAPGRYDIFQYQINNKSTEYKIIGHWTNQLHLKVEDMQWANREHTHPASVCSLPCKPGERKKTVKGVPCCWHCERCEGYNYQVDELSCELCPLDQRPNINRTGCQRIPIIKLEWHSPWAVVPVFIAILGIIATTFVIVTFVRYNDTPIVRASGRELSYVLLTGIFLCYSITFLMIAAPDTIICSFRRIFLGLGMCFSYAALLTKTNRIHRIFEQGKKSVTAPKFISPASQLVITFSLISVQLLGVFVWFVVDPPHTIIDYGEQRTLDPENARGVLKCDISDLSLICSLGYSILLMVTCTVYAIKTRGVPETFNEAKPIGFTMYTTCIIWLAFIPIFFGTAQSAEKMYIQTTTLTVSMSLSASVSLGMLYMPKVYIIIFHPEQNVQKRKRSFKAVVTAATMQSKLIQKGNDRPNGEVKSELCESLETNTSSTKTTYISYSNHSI
# Assay: rat mGluR8 modulators via GIRK flux, primary screen, cell-based, thallium flux, HTS (AID 488969)
# Conditions: HEK293 rat mGluR8, GIRK (G protein-gated inwardly rectifying potassium channel) thallium flux, FluoZin2; at 10 µM; stronger effect = higher value; submaximal glutamate (EC20) added with thallium
row,Structure (SMILES),z-score
1,O=C(Nn1cnnc1)c1ccccc1CCc1ccccc1,0.0675
2,O=C(O)COc1ccc(/C=N/n2c(COc3ccccc3)nc3ccccc3c2=O)cc1,-0.124
3,CC1(C)CC(=O)c2sc(NC(=O)CN3CCOCC3)nc2C1,0.431
4,COc1ccc(CCN(Cc2cccs2)S(=O)(=O)c2ccc(S(=O)(=O)N3CCC(C)CC3)cc2)cc1OC,-0.101
5,CCN1C(c2ccccc2)=C(c2ccccc2)S/C1=C/C=C1\SC(=S)N(C)C1=O,-0.0724
6,COC(=O)COc1cc(Br)c(/C=C2/SC(=O)N(CC(=O)N3CCCC3)C2=O)cc1OC,0.0962
7,CC1CCc2sc(C(=O)N/N=C/C3CCCCC3)cc2C1 (configuration not stated),-0.764
8,Cn1c(N2CCCC2)nc2c1c(=O)n(Cc1ccc(Cl)cc1)c(=O)n2C,3.05 (active)
9,CC(=O)Oc1ccc2c(c1)cc(C)n2C,0.458
10,Cc1ccc2oc(-c3cccc(NC(=O)c4cc(-n5cnnc5)ccc4Cl)c3)nc2c1,-0.0315
11,O=S(=O)(Nc1cccnc1)c1cc(Cl)ccc1Cl,-0.00571
12,O=C(COc1ccc(Cl)cc1Cl)Nc1nc2n(n1)C(c1ccccc1)CC(=O)N2 (configuration not stated),-0.56
13,O=c1cc(CN2CCOCC2)nc(C2CC2)[nH]1,5.57 (active)
14,COn1c(=O)c(=O)n(O)c2ccccc21,-0.141
15,CC(=O)c1c(C)[nH]c(C(=O)CSc2ncnc3sc(-c4ccccc4)cc23)c1C,5.38 (active)
16,CC1(C)Cc2nc(N3CCOCC3)c(C#N)cc2CO1,-0.0959
17,Cc1cccc(N2C(N)=NC(N)=NC23CCCCC3)c1,2.24
18,Cn1nc(C(=O)NC2CCCCCC2)ccc1=O,1.32
19,Fc1cccc2sc(Nc3nc4ccccc4s3)nc12,2.21
20,COc1cc(NC(=O)c2cccnc2Sc2ccc(Cl)cc2)cc(OC)c1OC,-0.134
21,COc1ccccc1-n1c(SCC(=O)NC2CCS(=O)(=O)C2)nc2cc([N+](=O)[O-])ccc21 (configuration not stated),-0.116
22,O=c1c2cc(Cl)ccc2[nH]c(=S)n1Cc1cccs1,4.2 (active)
23,Cc1cccc(CSc2ncc(CO)n2C)c1,0.12

row,Structure (SMILES),z-score
1,COC(=O)c1ccc(C(=O)NC(=S)Nc2nc3c(s2)CC(C)CC3)cc1 (configuration not stated),0.17
2,CCOC(=O)C1CCN(CCC(=O)Nc2cccc(Cl)c2C)CC1,0.732
3,CCOC(=O)N1CCN(Cc2nc3c(c(=O)n(C)c(=O)n3C)n2Cc2ccccc2C)CC1,-0.27
4,O=C(NN=C1CCCCCCC1)C(=O)NC1CCCCC1,0.327
5,CC1CC(C)CN(Cc2nc(N)nc(Nc3ccccc3)n2)C1 (configuration not stated),0.639
6,CC(C)OCCCNC(=O)c1ccc(Br)cc1,0.954
7,Cc1cccc(NC(=O)CSc2nnc([C@@H]3CCCN3C(=O)OC(C)(C)C)o2)c1C,1.54
8,COc1ccccc1C(=O)NNC(=S)NC(=O)c1sc2ccccc2c1Cl,4.01 (active)
9,O=C(CSC1=Nc2ccccc2C2=NC(c3ccccc3)C(=O)N12)NC1CCCCC1 (configuration not stated),-0.816
10,COc1cc(C(=O)NNC2=CC(=O)CC(C)(C)C2)cc(OC)c1OC,-0.21
11,Cc1cc(C)cc(NC(=O)C(Nc2ccccc2)c2ccccc2)c1 (configuration not stated),0.168
12,Cc1cccnc1NC(=S)NC(=O)/C=C/c1ccco1,0.37
13,CC(C)Oc1ccc(Cc2cnc(N)nc2N)cc1,1.03
14,Cc1cc(C)c(CSc2ncc(-c3ccc([N+](=O)[O-])cc3)[nH]2)c(C)c1,-0.26
15,COc1cc(/C=N/NC(=O)c2ccc([N+](=O)[O-])cc2Cl)cc(Br)c1O,0.0738
16,C/C(=N\NC(=O)c1cc(Cl)ccc1O)c1ccc(Br)s1,6.48 (active)
17,Cc1ccc(-c2ccc(CCC(=O)O)n2C(C)C)cc1,-0.00219
18,CCCCn1c(=S)[nH]c2c(oc3ccc(Cl)cc32)c1=O,13.1 (active)
19,CCNC(=S)N/N=C/c1c(Cl)cccc1Cl,5.15 (active)
20,CC1=C(C(N)=O)C(c2cccs2)n2nc(-c3cccc(Cl)c3)nc2N1 (configuration not stated),2.14
21,CC(C)OC(=O)c1cccnc1N1CCN(c2ccc(F)cc2)CC1,-0.216
22,O=C1C(Cl)=C(NCCCO)C(=O)c2ccccc21,-0.185
23,CCn1c(NC(=O)C2CCCCC2)nc2ccccc21,0.0465

row,Structure (SMILES),z-score
1,Cc1ccc(C(=O)c2oc3ccccc3c2NC(=O)c2cc(-c3ccccc3O)n[nH]2)cc1,0.291
2,CC(C)NC(=O)/C(=C/c1ccco1)c1ccccc1,2.43
3,COc1cc(NC(=O)CSCc2cnn(-c3ccccc3)c2-n2cccc2)cc(OC)c1,7.86 (active)
4,CCCCCCOC(=O)C(C#N)c1nc2ccccc2nc1N1CCN(C)CC1 (configuration not stated),2.73
5,CCNC(=O)C1CCCN1S(=O)(=O)c1ccc(C)cc1 (configuration not stated),-0.513
6,COc1cccc(-c2csc(N3CCN(C(=S)Nc4cccc(Cl)c4)CC3)n2)c1,0.143
7,CC(=O)c1nc(N2C(=O)CC(Cc3cccc(C)c3)C2=O)sc1C (configuration not stated),-0.395
8,CCCCNC(=S)NNC(=O)c1csc(C)c1C,0.0325
9,CCn1c(SCC(=O)Nc2ccccc2OC)nc2ccccc2c1=O,-0.373
10,Cc1noc(C)c1C(=O)N1CCN(CCc2ccccc2)CC1,-0.189
11,O=c1c(CN2CCN(Cc3ccccc3)CC2)coc2ccc(Cl)cc12,-0.714
12,Cc1cc(NC(=O)c2cnccn2)no1,-0.0463
13,O=C(NCCSc1c[nH]c2ccccc12)c1ccc(Br)o1,-0.00412
14,Fc1ccccc1CSc1nc2ccccc2[nH]1,0.129
15,CCN(CC)C(=O)c1sc(NC(=O)c2ccc(C)c([N+](=O)[O-])c2)c(C#N)c1C,0.0677
16,Cc1ccc(/C(O)=C2/C(=O)C(=O)N(CCN3CCOCC3)C2c2cccs2)cc1 (configuration not stated),-0.157
17,O=C(c1cc(-c2ccc(Cl)cc2Cl)on1)N1CCOCC1,-0.321
18,COC(=O)c1[nH]c2ccccc2c1NC(=O)/C=C/c1ccc2c(c1)OCO2,0.563
19,CCOC(=O)Nc1ccc(OC)cc1S(=O)(=O)N1CCCCC1,0.612
20,O=C(CNC(=S)NC(=O)c1ccccc1)c1ccccc1,0.079
21,CCCCCn1nc(-c2ccccc2)c2nc3ccccc3nc21,14.9 (active)
22,Clc1ccc2c(NNc3ccccc3Cl)ccnc2c1,-0.353
23,CC(NC(=O)Cc1cccs1)C(c1cccs1)N1CCOCC1 (configuration not stated),-0.108

row,Structure (SMILES),z-score
1,COc1ccc(NC(=O)Nc2ncn(Cc3cccc(C(F)(F)F)c3)n2)cc1OC,0.0572
2,COc1ccc(C(=O)N(NC(=O)Oc2ccccc2)C(C)(C)C)cc1,0.485
3,CN1CCN(C(=O)c2ccc3c(=O)n(Cc4ccco4)c(=S)[nH]c3c2)CC1,0.757
4,Cc1ccccc1-n1c(SCc2csc(Nc3ccccc3)n2)nnc1-c1cccnc1,-0.897
5,Cc1ccc(-c2c(C)n([O-])c3c([n+]2=O)CCCCC3)o1,-0.48
6,COc1ccc(NC(=O)CSc2ccc(-c3ccccn3)nn2)cc1OC,-0.397
7,COc1cc2[nH]c(=S)nc(NCC3CCCO3)c2cc1OC (configuration not stated),0.919
8,COc1ccccc1-n1c(SCC(=O)N2CCCCC2)nnc1-c1ccccc1O,-0.514
9,O=C(CSc1nnc(-c2cccc(Cl)c2)o1)Nc1ccc2c(c1)OCCO2,-0.0175
10,O=S(=O)(Cc1cc(Cl)nc(-c2ccccc2)n1)c1ccccc1,-0.303
11,Cc1cc(/C=N/NC(N)=O)c(C)c(CO)c1,-0.0977
12,Cc1ccc(S(=O)(=O)N(C)C)cc1NC(=O)CCNC(=O)c1ccccc1Cl,-0.212
13,COC(=O)c1cccc(NC(=O)c2cnoc2C)c1,-0.126
14,COC(=O)c1c(NC(=O)c2ccccc2N(C)S(=O)(=O)c2ccccc2)sc2c1CCCC2,-0.215
15,COc1ccc2nc(NC(=O)c3cccc(-c4cc5ccccc5oc4=O)c3)sc2c1,0.372
16,CCN(CC)c1ccc(C(=O)O)cc1,-0.133
17,O=S(=O)(NCCCc1ccccc1)c1ccc(Cl)cc1,-0.252
18,NC(=O)c1c(NC(=O)CSc2nc3c(c(C(F)(F)F)n2)CCc2ccccc2-3)sc2c1CCCC2,-0.123
19,CCCCCCCn1ccc(=N)cc1,-0.268
20,O=C(Cn1nnc(-c2ccccc2)n1)N=Nc1c(O)[nH]c2ccccc12,-0.0918
21,Cc1ccc(S(=O)(=O)Cc2nc3ccccc3c(=O)[nH]2)cc1,-0.19
22,NC(=O)c1sc2nc(-c3ccco3)ccc2c1N,-0.321
23,COc1ccc(CCNC(=O)c2sc3ccccc3c2Cl)cc1OC,-0.565

row,Structure (SMILES),z-score
1,CCCC(=O)Nc1c(-c2ccc(OC)cc2)c(=O)c2ccccc2n1C,-0.253
2,Cc1ccc(C)c(Nc2nc3nonc3nc2N2CCOCC2)c1,0.382
3,Cc1csc(NC(=O)CSc2nnc(CCNC(=O)c3ccc(Cl)c(Cl)c3)n2C)n1,-0.837
4,O=C(Nc1cccc(-c2nnc(-c3ccccc3)o2)c1)C1CCCO1 (configuration not stated),3
5,Cc1scc(C(=O)N/N=C/c2ccco2)c1C,-0.0599
6,CCN(CC)c1ccc(NC(=O)c2nc3nc(C)cc(C(F)F)n3n2)cc1,3.02 (active)
7,CCOC(=O)c1c(-c2ccc(C)o2)csc1NC(=S)NC(=O)c1cccs1,3.05 (active)
8,CCCCNC(=S)NC(=O)c1ccc([N+](=O)[O-])cc1,7.01 (active)
9,Cc1ccccc1-c1nc(CN2CCC(C(=O)NCCC3=CCCCC3)CC2)c(C)o1,1.63
10,COC(=O)Nc1ccc(S(=O)(=O)Nc2ccccc2F)cc1,0.00713
11,CC(C)(C)c1n[nH]c(=S)n(/N=C/c2cccs2)c1=O,0.25
12,O=C1CC(c2cccc(Br)c2)c2cc3c(cc2N1)CCC3 (configuration not stated),-0.00205
13,Cn1c(C(C(=O)NCC2CCCO2)N(C(=O)Cn2nnc3ccccc32)C2CCCCC2)nc2ccccc21 (configuration not stated),-0.0111
14,CC(C)c1ccc2occ(-c3nn[nH]n3)c(=O)c2c1,3.29 (active)
15,COc1ccc(CNC(=O)CSCc2cnn(-c3ccccc3)c2-n2cccc2)cc1,0.0302
16,CN(C(=O)c1ccncc1)c1nnc(-c2cnccn2)s1,-0.251
17,COc1ccc(-c2ccc(CCC(=O)O)n2C(C)C)cc1,-0.109
18,CN(C(=S)NC(=O)CCCOc1ccc(Cl)cc1Cl)c1ccccc1,4 (active)
19,CSc1nnc(CNC(=O)C23CC4CC(CC(C4)C2)C3)n1Cc1ccccc1,-0.331
20,CCCCn1c(O)c(N=Nc2ccccn2)c2ccccc21,2.97
